MITF inh – human MITF inhibition, primary screen; AlphaScreen MITF homodimerization, bead proximity signal; inhibition, % at 2.6 µM; 0.91% of 650,000 active; in the data active = inhibition above about 50%
TEAD-YAP block – TEAD-YAP interaction inhibition; HEK-TIYL cells, TEAD-Gal4/YAP UAS-luciferase luminescence; inhibition, % at 9.12 µM; 1.4% of 640,000 active; AID 1259422; in the data active = inhibition above about 32%
FBW7 act – activators of human E3 ligase FBW7 | normalized activity (activation), % at 26.1 µM | AID 1259310 | AlphaScreen FBW7–phospho-cyclin E peptide binding, activator screen | 0.13% of 650,000 active | Q969H0; in the data active = normalized activity above about 1.9%;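 note: purified mutant Fbw7 with reduced substrate affinity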
Target sequence (Q969H0 whole entry, looked up): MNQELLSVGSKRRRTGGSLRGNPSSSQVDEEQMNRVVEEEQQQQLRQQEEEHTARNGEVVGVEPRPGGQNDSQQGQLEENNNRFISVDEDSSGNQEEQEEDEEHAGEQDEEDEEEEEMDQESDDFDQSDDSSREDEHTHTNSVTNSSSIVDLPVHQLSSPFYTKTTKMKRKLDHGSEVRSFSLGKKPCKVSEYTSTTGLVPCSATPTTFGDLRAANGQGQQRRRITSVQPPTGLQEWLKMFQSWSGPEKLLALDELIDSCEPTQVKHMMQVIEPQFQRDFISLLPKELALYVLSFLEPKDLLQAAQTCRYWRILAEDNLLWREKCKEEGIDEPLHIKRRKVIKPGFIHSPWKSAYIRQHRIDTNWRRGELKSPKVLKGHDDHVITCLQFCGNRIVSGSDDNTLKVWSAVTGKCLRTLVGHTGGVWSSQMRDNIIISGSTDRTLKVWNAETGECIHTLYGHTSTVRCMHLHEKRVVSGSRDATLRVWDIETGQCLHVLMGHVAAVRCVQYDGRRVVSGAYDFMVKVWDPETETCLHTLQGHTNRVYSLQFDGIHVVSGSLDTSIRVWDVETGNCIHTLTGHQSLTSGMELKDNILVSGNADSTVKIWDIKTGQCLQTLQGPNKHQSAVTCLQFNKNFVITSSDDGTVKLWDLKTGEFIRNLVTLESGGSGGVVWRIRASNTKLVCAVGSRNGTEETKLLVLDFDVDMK
GPR151 ag – human GPR151 activation | Q8TDV0 | PathHunter beta-arrestin GPR151 cells, luminescence | activation, % at 11.2 µM | AID 1508602 | 1% of 650,000 active; in the data active = activation above about 4.9%
MITF inh conf – confirmation of human MITF inhibitors | AlphaScreen MITF homodimerization, biotin/His-MITF beads | inhibition, % at 2.6 µM | 16% of 4,700 active | AID 1259372 | shares compounds with MITF inh;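 active = inhibition above a cutoff derived from the DMSO control wells, cut at about 28% in these data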;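 note: inhibitors lower the bead chemiluminescence by keeping MITF from dimerizing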
AS interf DR – optically interferes with AlphaScreen signal in dose response; shares compounds with MITF inh; AlphaScreen optical interference counterscreen, cell-free; IC50, µM; 6% of 480 active; call rule not given here
AlphaScreen intf2 – AlphaScreen optical interference, counter-screen. 7.6% of 4,700 active. inhibition, % at 2.6 µM. AID 1259376. LysRS AlphaScreen counterscreen, signal interference, triplicate. shares compounds with MITF inh;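 active = inhibition above a cutoff derived from the DMSO control wells, cut at about 30% in these data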
Each line names hits and unclear results; the compound was inactive in the other large screens (follow-up assays come after a bar, where shown); ! = not active in a repeat. This is a sample that favours compounds with a hit; in the whole collection about 3.5% have one here.

O=C(O)c1ccccc1-c1ccc(/C=C/[N+](=O)[O-])o1	MITF inh 81 | MITF inh conf 73 | AS interf DR inactive | AlphaScreen intf2 inactive
CCOC(=O)Nc1ccc(N2CCOCC2)cc1	none
Cn1cc(-c2ncoc2-c2ccnc(Nc3ccc(N4CCOCC4)cc3)c2)cn1	none
COc1ccc(CN2CCN(Cc3ccccc3C)CC2)cc1OC	MITF inh 62 | MITF inh conf inactive | AlphaScreen intf2 inactive
Oc1ccc(CCNc2cc(-c3cccs3)ncn2)cc1	MITF inh 59.0 | MITF inh conf 44.2 | AS interf DR inactive | AlphaScreen intf2 inactive
CN(CC(=O)NCc1ccccn1)S(=O)(=O)c1ccc(F)cc1	none
CC(=O)C(C)Oc1cc(O)c2c(=O)cc(-c3ccccc3)oc2c1 (configuration not stated)	none
Clc1ccccc1/C=C/c1nc(-c2ccccn2)no1	TEAD-YAP block 85.3
Cc1ccn2c(NCC3CCCO3)c(-c3ccc(O)cc3O)nc2c1 (configuration not stated)	MITF inh 89 | MITF inh conf 84 | AS interf DR inactive | AlphaScreen intf2 inactive
O=c1c2ccccc2ncn1CCOCCOc1cccc2ccccc12	none
COc1ccc(C2CC(=O)C=C(Nc3ccc(Cl)cc3)C2)cc1 (configuration not stated)	none
COc1ccc(OC)c(NC(=O)CSc2nnc3sc4ccccc4n23)c1	none
O=C(CCC1CCCC1)N1CCC(N2CCN(c3ccccc3)CC2)CC1	MITF inh 55.2 | MITF inh conf inactive | AlphaScreen intf2 inactive
O=[N+]([O-])c1ccc(CN2CCN(c3ncccn3)CC2)o1	MITF inh 57.6 | MITF inh conf inactive | AlphaScreen intf2 inactive
COc1ccc(CN2CCN(C(=O)c3ccncc3)CC2)c(OC)c1	MITF inh 60.1 | MITF inh conf inactive | AlphaScreen intf2 inactive
Cc1ccc2c(c1)c(=O)c1ccccc1n2CC(=O)Nc1ccc(C)c(Cl)c1	none
Cc1ccc(CN2CCN(CCCc3ccccc3)CC2)cc1	MITF inh 66 | MITF inh conf inactive | AlphaScreen intf2 inactive
COc1cccc(C2CC(c3cccs3)=NN2C(=O)CSc2nnc(CNC(=O)c3ccccc3)n2-c2ccccc2)c1OC (configuration not stated)	MITF inh 70 | MITF inh conf inactive | AlphaScreen intf2 inactive
COc1cc2nc(CN(C)Cc3cc(C)no3)nc(N)c2cc1OC	none
COc1cc(OC)c(OC)cc1CN1CCC(N2CC(C)OC(C)C2)CC1 (configuration not stated)	MITF inh 89 | MITF inh conf inactive | AlphaScreen intf2 inactive
CN(c1ccccc1)S(=O)(=O)c1ccc(C(=O)OC2CCCCC2=O)cc1 (configuration not stated)	none
CCc1ccc(CN2CCN(Cc3ccccc3[N+](=O)[O-])CC2)cc1	MITF inh 74 | MITF inh conf inactive | AlphaScreen intf2 inactive
O=C(O)c1cc([N+](=O)[O-])ccc1C(=O)Nc1cccc(O)c1	none
CCOC(=O)C1CCN(Cc2nc3ccc(Cl)cc3n2CCO)CC1	MITF inh 72 | MITF inh conf inactive | AlphaScreen intf2 inactive
O=c1c(-c2ccc(Cl)cc2)coc2cc(O)ccc12	none
CC(C)Cc1nc(C#N)c(N2CCOCC2)o1	none
COc1ccc(CNCCN2CCOCC2)cc1	none
CC(C)NC(=O)C1CCN(Cc2ccc(Cl)c(Cl)c2)CC1	MITF inh 51 | MITF inh conf inactive | AlphaScreen intf2 inactive
C=C1c2c(Cl)ccc(O)c2C(O)=C2C(=O)[C@]3(O)C(O)=C(C(N)=O)C(=O)[C@@H](N(C)C)[C@@H]3[C@@H](O)[C@H]12	MITF inh 63 | MITF inh conf 85 | AS interf DR inactive | AlphaScreen intf2 30!
CN1C(=O)C2ON(c3ccc(Cl)cc3)C(c3ccccc3)C2C1=O (configuration not stated)	none
COc1cc2c(cc1OC)C(C(=O)N1CCCC(C)C1)C1c3ccccc3CCN1C2=O (configuration not stated)	none
N#Cc1c(SCC(=O)O)nc2c(c1-c1ccco1)CCC2	MITF inh 60 | MITF inh conf 72 | AS interf DR inactive | AlphaScreen intf2 inactive
O=C(Oc1ccc(Cl)cc1)c1ccc(N2C(=O)CCC2=O)cc1	none
O=C(NCc1ccco1)c1ccc(CS(=O)c2ccc(Br)cc2)o1 (configuration not stated)	MITF inh 76.9 | MITF inh conf inactive | AlphaScreen intf2 inactive
COC(=O)c1cc(OC)c(OC)cc1NC(=O)CCCN1C(=O)c2ccccc2C1=O	none
CN(CCc1ccccn1)Cc1ccc([N+](=O)[O-])cc1	MITF inh 75 | MITF inh conf inactive | AlphaScreen intf2 inactive
Nc1nnnn1/N=C/c1ccc(-c2ccc(F)c(Cl)c2)o1	MITF inh 83.3 | MITF inh conf inactive | AlphaScreen intf2 inactive
Cc1nc2ccccc2c2nn(CC(=O)N3CCNC(=O)C3(C)C)c(=O)n12	none
COc1cccc(C(=O)N2CCN(Cc3cccc(Br)c3)CC2)c1	MITF inh 54 | MITF inh conf inactive | AlphaScreen intf2 inactive
Cc1c(CCl)noc1-c1ccc(F)cc1	none
CCc1cn[nH]c1C1CCCN(C(=O)CCSC)C1 (configuration not stated)	none
CCOC(=O)c1cnc2c(OC)cccc2c1NCCc1ccccc1	none
Cc1ccc2[nH]c(C)c(CCNC(=O)c3cccc([N+](=O)[O-])c3)c2c1	MITF inh 74 | MITF inh conf inactive | AlphaScreen intf2 inactive
CN1Cc2cccc(Nc3cc(Nc4cccc5c4C(=O)N(C)C5)c(C(F)(F)F)cn3)c2C1=O	none
Cc1nc2ccc(N=Cc3ccc(N(C)C)cc3)cc2s1	none
O=C(O)CN1C(=O)/C(=C\c2cccc(Cl)c2)Sc2ccccc21	none
CCOc1ccc(NC(=O)c2c(Cl)ccc(Cl)c2OC)cc1	none
O=C(O)c1cc(N/N=C/c2ccc(N3CCOCC3)s2)ccc1Cl	MITF inh 76 | MITF inh conf 60 | AS interf DR inactive | AlphaScreen intf2 inactive
CCOC(=O)C1=C(O)/C(=C\c2ccc(CNC(=O)C(=O)Nc3ccc(Cl)c(Cl)c3)o2)N=C1C	none
CCCC(=NCCO)C1=C(O)C(C(=O)OC)C(C)(C)CC1=O (configuration not stated)	none
Cc1nc(NCc2c(C)nn(C)c2Cl)sc1-c1ccn(C2CCOC2)n1 (configuration not stated)	MITF inh 54 | MITF inh conf inactive | AlphaScreen intf2 inactive
COc1ccc(CNC(=O)C(=O)N/N=C/c2cccc(Br)c2)cc1	none
COc1ccc(-c2n[nH]c(=S)n2/N=C/c2cc(OC)ccc2OC)cc1	MITF inh 55.2 | MITF inh conf inactive | AlphaScreen intf2 inactive
O=c1c(-c2ccc(Br)cc2)coc2cc(O)cc(O)c12	none
CCOC(=O)N1CCN(C(=O)CN2CCN(CC)CC2)CC1	MITF inh 71 | MITF inh conf inactive | AlphaScreen intf2 inactive
O=C(Nc1nc2ccccc2s1)c1ccc(C(=O)c2ccccc2)cc1	none
COc1ccc(CN2CCN(Cc3ccccc3Cl)CC2)cc1OC	MITF inh 71 | MITF inh conf inactive | AlphaScreen intf2 inactive
COCCCNCCCOc1ccc(OCc2ccccc2)cc1	MITF inh 54.3 | MITF inh conf inactive | AlphaScreen intf2 inactive
CCOc1ccc(S(=O)(=O)N2CCN(CC(O)c3ccccc3)CC2)cc1 (configuration not stated)	none
Cc1nc2ccccn2c1-c1csc(Nc2cccc(Cl)c2C)n1	none
COc1cc(Nc2nc(SCC(=O)c3ccc(Br)cc3)nc3ccccc23)cc(OC)c1	none
CC(C)(C)c1ccc(/C=C/C(=O)N2CCC(C(N)=O)CC2)cc1	MITF inh 65 | MITF inh conf inactive | AlphaScreen intf2 inactive
c1ccc(CN2CCN(Cc3ccncc3)CC2)cc1	MITF inh 80 | MITF inh conf inactive | AlphaScreen intf2 inactive
